Test results: PubChem BioAssay AID1159580 (chemical genetic matrix, 2015)
Several values for one entry are separate records, joined by “and”; a condition that tells them apart may be missing. Equal values may be shown once. About 2,000 (36%) of roughly 5,500 compounds were called active. Another 18% or so got no clear call; they are omitted. No stated cut-off is given here; in the data, active means normalized growth mostly below about 0.91 (no sharp cut-off); inconclusive means no clear call, values can overlap the other calls; inactive means mostly above about 0.92. This is one part of the list.

Experiment: chemical genetic growth profiling, strain panel (AID 1159580);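 further: tested at 20 µM; growth read once vehicle control cultures reached saturation at 30 °C; 1 = growth at the plate median or of vehicle wells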
Conditions: S. cerevisiae deletion strains, growth OD
[1] = locus YAL013W, strain DEP1, stronger effect = lower value
[2] = locus YMR307W, strain GAS1, stronger effect = lower value
[3] = locus YNL153C, strain GIM3, stronger effect = lower value

Measured: normalized growth

Cc1c(C(=O)c2cccc3ccccc23)c2cccc3c2n1[C@H](CN1CCOCC1)CO3
inactive: [1] 0.978 | locus YAL040C, strain CLN3, stronger effect = lower value 1.01 | locus YCL061C, strain MRC1 (second series), stronger effect = lower value 0.986 | locus YDR363W, strain ESC2, stronger effect = lower value 0.973 | locus YER002W, strain NOP16, stronger effect = lower value 0.998 | [2] 1.01 | [3] 0.983 | locus YNL175C, strain NOP13, stronger effect = lower value 0.992 | locus YNL197C, strain WHI3, stronger effect = lower value 0.988 | locus YNL224C, strain SQS1, stronger effect = lower value 1.02 | locus YOR083W, strain WHI5 (second series), stronger effect = lower value 1.02

C=C(C)C1CNC(C(=O)O)C1CC(=O)O (configuration not stated)
inactive: [1] 1.01 | locus YAL021C, strain ccr4, stronger effect = lower value 0.995 | locus YAL026C, strain drs2, stronger effect = lower value 0.996 | locus YAL030W, strain snc1, stronger effect = lower value 0.99 | locus YBL061C, strain skt5, stronger effect = lower value 0.992 | locus YBR009C, strain hhf1, stronger effect = lower value 0.987 | locus YBR021W, strain FUR4, stronger effect = lower value 0.986 | locus YBR023C, strain chs3, stronger effect = lower value 0.987 | locus YBR171W, strain sec66, stronger effect = lower value 0.986 | locus YBR229C, strain ROT2, stronger effect = lower value 1.01 | locus YBR231C, strain swc5, stronger effect = lower value 1 | locus YBR279W, strain paf1, stronger effect = lower value 0.997 | locus YCL011C, strain gbp2, stronger effect = lower value 0.985 | locus YCL016C, strain dcc1, stronger effect = lower value 0.998 | locus YCL029C, strain bik1, stronger effect = lower value 1.03 | locus YCL061C, strain MRC1, stronger effect = lower value 0.999 | locus YCL069W, strain vba3, stronger effect = lower value 0.995 | locus YCR088W, strain abp1, stronger effect = lower value 0.988 | locus YDL005C, strain med2, stronger effect = lower value 0.984 | locus YDL035C, strain GPR1, stronger effect = lower value 1.03 | locus YDL040C, strain nat1, stronger effect = lower value 0.986 | locus YDL074C, strain BRE1, stronger effect = lower value 1.03 | locus YDL101C, strain DUN1, stronger effect = lower value 1.02 | locus YDL185W, strain tfp1, stronger effect = lower value 1.04 | locus YDL192W, strain arf1, stronger effect = lower value 1.02 | locus YDR001C, strain nth1, stronger effect = lower value 0.99 | locus YDR069C, strain doa4, stronger effect = lower value 0.981 | locus YDR101C, strain arx1, stronger effect = lower value 1.01 | locus YDR137W, strain rgp1, stronger effect = lower value 0.972 | locus YDR150W, strain NUM1, stronger effect = lower value 1.01 | locus YDR159W, strain sac3, stronger effect = lower value 0.985 | locus YDR162C, strain NBP2, stronger effect = lower value 1.05 | locus YDR195W, strain ref2 0.967 | locus YDR297W, strain sur2, stronger effect = lower value 0.993 | locus YDR318W, strain mcm21, stronger effect = lower value 1.01 | locus YDR334W, strain swr1, stronger effect = lower value 0.992 | locus YDR335W, strain msn5, stronger effect = lower value 0.994 | locus YDR388W, stronger effect = lower value 1.01 | locus YDR392W, strain spt3, stronger effect = lower value 0.947 | locus YDR502C, strain sam2, stronger effect = lower value 1.03 | locus YEL003W, strain gim4, stronger effect = lower value 0.999 | locus YEL037C, strain rad23, stronger effect = lower value 0.988 | locus YEL061C, strain CIN8 (second series), stronger effect = lower value 0.986 | locus YEL061C, strain CIN8, stronger effect = lower value 1 | locus YER015W, strain faa2, stronger effect = lower value 0.993 | locus YER016W, strain bim1, stronger effect = lower value 0.978 | locus YER110C, stronger effect = lower value 1.02 | locus YER111C, strain swi4, stronger effect = lower value 0.996 | locus YER155C, strain BEM2 (second series), stronger effect = lower value 0.989 | locus YER155C, strain BEM2, stronger effect = lower value 0.99 | locus YER167W, strain BCK2, stronger effect = lower value 1.01 | locus YFR010W, strain ubp6, stronger effect = lower value 0.996 | locus YGL078C, strain dbp3, stronger effect = lower value 1.02 | locus YGL086W, strain mad1, stronger effect = lower value 1.02 | locus YGL167C, strain pmr1, stronger effect = lower value 0.996 | locus YGL173C, strain kem1, stronger effect = lower value 0.983 | locus YGL227W, strain vid30, stronger effect = lower value 0.989 | locus YGL240W, strain doc1, stronger effect = lower value 1.01 | locus YGL248W, strain PDE1, stronger effect = lower value 1.01 | locus YGL253W, strain hxk2, stronger effect = lower value 1 | locus YGR135W, strain pre9, stronger effect = lower value 1.03 | locus YGR252W, strain gcn5, stronger effect = lower value 1.07 | locus YHR013C, strain ard1, stronger effect = lower value 0.984 | locus YHR027C, strain rpn1, stronger effect = lower value 0.989 | locus YHR030C, strain SLT2, stronger effect = lower value 1.01 and 0.998 | locus YHR079C, strain IRE1 (second series), stronger effect = lower value 1.02 | locus YHR079C, strain IRE1, stronger effect = lower value 0.987 | locus YHR094C, strain hxt1, stronger effect = lower value 1.03 | locus YHR129C, strain ARP1, stronger effect = lower value 1.02 | locus YHR142W, strain chs7, stronger effect = lower value 0.988 | locus YHR200W, strain rpn10, stronger effect = lower value 1.01 | locus YIL066C, strain RNR3, stronger effect = lower value 1.04 | locus YIL073C, strain SPO22, stronger effect = lower value 1.07 | locus YIL125W, strain kgd1, stronger effect = lower value 1.02 | locus YIR030C, strain dcg1, stronger effect = lower value 1.02 | locus YJL092W, strain hpr5, stronger effect = lower value 0.989 | locus YJL095W, strain BCK1 (second series), stronger effect = lower value 0.99 | locus YJL095W, strain BCK1, stronger effect = lower value 1.05 and 0.992 | locus YJL115W, strain asf1, stronger effect = lower value 0.98 | locus YJL129C, strain trk1, stronger effect = lower value 1 | locus YJL134W, strain LCB3, stronger effect = lower value 1.01 | locus YJL154C, strain vps35, stronger effect = lower value 0.99 | locus YJL164C, strain tpk1, stronger effect = lower value 0.999 | locus YJL166W, strain qcr8, stronger effect = lower value 0.996 | locus YJL168C, strain set2, stronger effect = lower value 1.01 | locus YJL187C, strain SWE1 (second series), stronger effect = lower value 1.03 | locus YJL187C, strain SWE1, stronger effect = lower value 0.998 | locus YJR043C, strain POL32, stronger effect = lower value 1.02 | locus YJR066W, strain TOR1, stronger effect = lower value 0.931 | locus YJR075W, strain HOC1, stronger effect = lower value 1.03 | locus YKL009W, strain mrt4, stronger effect = lower value 1.03 | locus YKL068W, stronger effect = lower value 1.02 | locus YKL085W, strain MDH1 (second series), stronger effect = lower value 1.01 | locus YKL085W, strain MDH1, stronger effect = lower value 1.01 | locus YKL160W, strain elf1, stronger effect = lower value 1 | locus YKR001C, strain vps1, stronger effect = lower value 1.03 | locus YKR026C, strain gcn3, stronger effect = lower value 0.971 | locus YKR091W, strain srl3, stronger effect = lower value 0.999 | locus YLL001W, strain dnm1, stronger effect = lower value 0.994 | locus YLL026W, stronger effect = lower value 1 | locus YLL041C, strain sdh2, stronger effect = lower value 0.996 | locus YLR027C, strain aat2, stronger effect = lower value 0.992 | locus YLR039C, strain RIC1, stronger effect = lower value 1.11 | locus YLR058C, strain SHM2, stronger effect = lower value 1.02 | locus YLR102C, strain apc9, stronger effect = lower value 1.01 | locus YLR113W, strain HOG1, stronger effect = lower value 0.987 | locus YLR221C, strain rsa3, stronger effect = lower value 0.998 | locus YLR258W, strain gsy2, stronger effect = lower value 0.988 | locus YLR262C, strain YPT6 (second series), stronger effect = lower value 0.991 | locus YLR262C, strain YPT6, stronger effect = lower value 1.09 | locus YLR268W, strain sec22, stronger effect = lower value 1.02 | locus YLR320W, strain mms22, stronger effect = lower value 0.991 | locus YLR330W, strain CHS5, stronger effect = lower value 1.01 | locus YLR342W, strain FKS1 (second series), stronger effect = lower value 1.04 | locus YLR342W, strain FKS1, stronger effect = lower value 0.987 | locus YLR357W, strain rsc2, stronger effect = lower value 0.975 | locus YLR370C, strain arc18, stronger effect = lower value 0.986 | locus YLR371W, strain rom2, stronger effect = lower value 0.995 | locus YLR384C, strain iki3, stronger effect = lower value 0.97 | locus YLR418C, strain cdc73, stronger effect = lower value 1.03 | locus YML016C, strain PPZ1, stronger effect = lower value 1.02 | locus YML032C, strain rad52, stronger effect = lower value 1.03 | locus YML120C, strain ndi1, stronger effect = lower value 1 | locus YML124C, strain tub3, stronger effect = lower value 1.02 | locus YMR058W, strain fet3, stronger effect = lower value 0.993 | locus YMR078C, strain ctf18, stronger effect = lower value 1.03 | locus YMR125W, strain sto1, stronger effect = lower value 0.97 | locus YMR129W, stronger effect = lower value 1 | locus YMR205C, strain PFK2, stronger effect = lower value 0.962 | locus YMR223W, strain ubp8, stronger effect = lower value 1.02 | locus YMR231W, strain pep5, stronger effect = lower value 0.989 | [2] 1.07 | locus YNL067W, strain RPL9B, stronger effect = lower value 1.02 | locus YNL071W, strain lat1, stronger effect = lower value 0.999 | [3] 1.02 | locus YNL183C, strain NPR1, stronger effect = lower value 0.909 | locus YNL209W, strain ssb2, stronger effect = lower value 0.991 | locus YNL233W, strain BNI4, stronger effect = lower value 1.03 | locus YNL248C, strain rpa49, stronger effect = lower value 1.01 | locus YNL250W, strain rad50, stronger effect = lower value 1.03 | locus YNL271C, strain bni1, stronger effect = lower value 1.02 | locus YNL298W, strain CLA4, stronger effect = lower value 1.02 | locus YNL307C, strain MCK1, stronger effect = lower value 1.02 | locus YNL322C, strain KRE1 (second series), stronger effect = lower value 0.991 | locus YNL322C, strain KRE1, stronger effect = lower value 1 | locus YNR049C, strain mso1, stronger effect = lower value 0.986 | locus YNR052C, strain pop2, stronger effect = lower value 1.01 | locus YOL006C, strain TOP1, stronger effect = lower value 1.14 | locus YOL012C, strain htz1 0.909 | locus YOL147C, strain pex11, stronger effect = lower value 1.01 | locus YOR001W, strain rrp6, stronger effect = lower value 1.01 | locus YOR061W, strain CKA2, stronger effect = lower value 1.01 | locus YOR069W, strain VPS5, stronger effect = lower value 1.01 | locus YOR070C, strain gyp1, stronger effect = lower value 0.985 | locus YOR080W, strain dia2, stronger effect = lower value 0.983 | locus YOR083W, strain WHI5, stronger effect = lower value 1 | locus YOR106W, strain vam3, stronger effect = lower value 1.02 | locus YOR136W, strain idh2, stronger effect = lower value 1.02 | locus YOR144C, strain elg1, stronger effect = lower value 1 | locus YOR184W, strain ser1, stronger effect = lower value 1.02 | locus YOR231W, strain MKK1, stronger effect = lower value 0.992 | locus YOR265W, strain rbl2, stronger effect = lower value 0.994 | locus YOR270C, strain vph1, stronger effect = lower value 1.02 | locus YOR290C, strain snf2, stronger effect = lower value 1 | locus YOR316C, strain cot1, stronger effect = lower value 1 | locus YPL051W, strain arl3, stronger effect = lower value 0.998 | locus YPL055C, strain LGE1, stronger effect = lower value 1.03 | locus YPL078C, strain atp4, stronger effect = lower value 1.01 | locus YPL106C, strain sse1, stronger effect = lower value 0.978 | locus YPL240C, strain hsp82, stronger effect = lower value 0.997 | locus YPL256C, strain CLN2, stronger effect = lower value 0.977 | locus YPR119W, strain clb2, stronger effect = lower value 1 | locus YPR141C, strain kar3, stronger effect = lower value 1.03 | locus YPR163C, strain tif3, stronger effect = lower value 1.02 | locus YPR167C, strain met16, stronger effect = lower value 1.02 | strain wtn01, stronger effect = lower value 1.02
